Assay results taken from PubChem BioAssay AID1159580 (chemical genetic matrix, 2015).
Values joined by “and” are separate entries in the source; they are usually repeats but may differ in a detail not shown here. Identical values can stand only once. In all, about 5,500 compounds went through this assay and about 2,000 (36%) were called active. Another 18% or so got no clear call; they are omitted. Some of the results follow. A number with no mark means an inactive call. Cut-off read from the data, not from the text of the source: active = normalized growth mostly below about 0.91 (no sharp cut-off); inconclusive = no clear call, values can overlap the other calls; inactive = mostly above about 0.92.

Assay: chemical genetic growth profiling, strain panel (AID 1159580);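 note: tested at 20 µM; growth read once vehicle control cultures reached saturation at 30 °C; 1 = growth at the plate median or of vehicle wells; lower values mean less growth of the strain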
Conditions: S. cerevisiae deletion strains, growth OD

Q: What does the source list for `O=c1cc(-c2ccccc2)oc2cc(O)c(O)c(O)c12`?
A: normalized growth (locus YAL013W, strain DEP1, hits give low values): 0.367 (active); normalized growth (locus YAL021C, strain ccr4, hits give low values): 0.0818 (active); normalized growth (locus YAL026C, strain drs2, hits give low values): 0.198 (active); normalized growth (locus YAL030W, strain snc1, hits give low values): 0.562 (active); normalized growth (locus YBL061C, strain skt5, hits give low values): 0.449 (active); normalized growth (locus YBR009C, strain hhf1, hits give low values): 0.535 (active); normalized growth (locus YBR021W, strain FUR4, hits give low values): 0.885; normalized growth (locus YBR023C, strain chs3, hits give low values): 0.279 (active); normalized growth (locus YBR171W, strain sec66, hits give low values): 0.386 (active); normalized growth (locus YBR229C, strain ROT2, hits give low values): 0.458 (active); normalized growth (locus YBR231C, strain swc5, hits give low values): 0.29 (active); normalized growth (locus YBR279W, strain paf1, hits give low values): 0.574 (active); normalized growth (locus YCL011C, strain gbp2, hits give low values): 0.565 (active); normalized growth (locus YCL016C, strain dcc1, hits give low values): 0.683 (active); normalized growth (locus YCL029C, strain bik1, hits give low values): 0.174 (active); normalized growth (locus YCL069W, strain vba3, hits give low values): 0.608 (active); normalized growth (locus YCR088W, strain abp1, hits give low values): 0.604 (active); normalized growth (locus YDL005C, strain med2, hits give low values): 0.636 (active); normalized growth (locus YDL035C, strain GPR1, hits give low values): 0.402 (active); normalized growth (locus YDL040C, strain nat1, hits give low values): 0.612 (active); normalized growth (locus YDL074C, strain BRE1, hits give low values): 0.219 (active); normalized growth (locus YDL101C, strain DUN1, hits give low values): 0.115 (active); normalized growth (locus YDL134C, strain PPH21, hits give low values): 0.586 (active); normalized growth (locus YDL185W, strain tfp1, hits give low values): 0.549 (active); normalized growth (locus YDL192W, strain arf1, hits give low values): 0.512 (active); normalized growth (locus YDR001C, strain nth1, hits give low values): 0.721 (active); normalized growth (locus YDR069C, strain doa4, hits give low values): 0.127 (active); normalized growth (locus YDR101C, strain arx1, hits give low values): 0.176 (active); normalized growth (locus YDR137W, strain rgp1, hits give low values): 0.161 (active); normalized growth (locus YDR150W, strain NUM1, hits give low values): 0.591 (active); normalized growth (locus YDR159W, strain sac3, hits give low values): 0.148 (active); normalized growth (locus YDR162C, strain NBP2, hits give low values): 0.224 (active); normalized growth (locus YDR195W, strain ref2): 0.327 (active); normalized growth (locus YDR297W, strain sur2, hits give low values): 0.445 (active); normalized growth (locus YDR318W, strain mcm21, hits give low values): 0.589 (active); normalized growth (locus YDR334W, strain swr1, hits give low values): 0.351 (active); normalized growth (locus YDR335W, strain msn5, hits give low values): 0.138 (active); normalized growth (locus YDR388W, hits give low values): 0.555 (active); normalized growth (locus YDR392W, strain spt3, hits give low values): 0.562 (active); normalized growth (locus YDR502C, strain sam2, hits give low values): 0.214 (active); normalized growth (locus YEL003W, strain gim4, hits give low values): 0.291 (active); normalized growth (locus YEL037C, strain rad23, hits give low values): 0.407 (active); normalized growth (locus YEL061C, strain CIN8 (second series), hits give low values): 0.695 (active); normalized growth (locus YEL061C, strain CIN8, hits give low values): 0.496 (active); normalized growth (locus YER015W, strain faa2, hits give low values): 0.287 (active); normalized growth (locus YER016W, strain bim1, hits give low values): 0.736 (active); normalized growth (locus YER110C, hits give low values): 0.851 (active); normalized growth (locus YER111C, strain swi4, hits give low values): 0.113 (active); normalized growth (locus YER155C, strain BEM2 (second series), hits give low values): 0.338 (active); normalized growth (locus YER155C, strain BEM2, hits give low values): 0.449 (active); normalized growth (locus YER167W, strain BCK2, hits give low values): 0.573 (active); normalized growth (locus YFR010W, strain ubp6, hits give low values): 0.218 (active); normalized growth (locus YGL078C, strain dbp3, hits give low values): 0.84 (active); normalized growth (locus YGL086W, strain mad1, hits give low values): 0.636 (active); normalized growth (locus YGL167C, strain pmr1, hits give low values): 0.396 (active); normalized growth (locus YGL173C, strain kem1, hits give low values): 0.23 (active); normalized growth (locus YGL227W, strain vid30, hits give low values): 0.677 (active); normalized growth (locus YGL240W, strain doc1, hits give low values): 0.657 (active); normalized growth (locus YGL248W, strain PDE1, hits give low values): 0.561 (active); normalized growth (locus YGL253W, strain hxk2, hits give low values): 0.485 (active); normalized growth (locus YGR078C, strain PAC10, hits give low values): 0.536 (active); normalized growth (locus YGR135W, strain pre9, hits give low values): 0.443 (active); normalized growth (locus YGR229C, strain SMI1, hits give low values): 0.107 (active); normalized growth (locus YGR252W, strain gcn5, hits give low values): 0.576 (active); normalized growth (locus YHR013C, strain ard1, hits give low values): 0.504 (active); normalized growth (locus YHR027C, strain rpn1, hits give low values): 0.295 (active); normalized growth (locus YHR030C, strain SLT2, hits give low values): 0.304 (active) and 0.677 (active); normalized growth (locus YHR079C, strain IRE1 (second series), hits give low values): 0.139 (active); normalized growth (locus YHR079C, strain IRE1, hits give low values): 0.612 (active); normalized growth (locus YHR094C, strain hxt1, hits give low values): 0.699 (active); normalized growth (locus YHR129C, strain ARP1, hits give low values): 0.531 (active); normalized growth (locus YHR142W, strain chs7, hits give low values): 0.285 (active); normalized growth (locus YHR200W, strain rpn10, hits give low values): 0.604 (active); normalized growth (locus YIL066C, strain RNR3, hits give low values): 0.425 (active); normalized growth (locus YIL073C, strain SPO22, hits give low values): 0.381 (active); normalized growth (locus YIL125W, strain kgd1, hits give low values): 0.808 (active); normalized growth (locus YIR030C, strain dcg1, hits give low values): 0.359 (active); normalized growth (locus YJL092W, strain hpr5, hits give low values): 0.531 (active); normalized growth (locus YJL095W, strain BCK1 (second series), hits give low values): 0.218 (active); normalized growth (locus YJL095W, strain BCK1, hits give low values): 0.0738 (active) and 0.684 (active); normalized growth (locus YJL115W, strain asf1, hits give low values): 0.648 (active); normalized growth (locus YJL129C, strain trk1, hits give low values): 0.312 (active); normalized growth (locus YJL134W, strain LCB3, hits give low values): 0.588 (active); normalized growth (locus YJL154C, strain vps35, hits give low values): 0.68 (active); normalized growth (locus YJL164C, strain tpk1, hits give low values): 0.347 (active); normalized growth (locus YJL166W, strain qcr8, hits give low values): 0.437 (active); normalized growth (locus YJL168C, strain set2, hits give low values): 0.808 (active); normalized growth (locus YJL187C, strain SWE1 (second series), hits give low values): 0.106 (active); normalized growth (locus YJR043C, strain POL32, hits give low values): 0.288 (active); normalized growth (locus YJR066W, strain TOR1, hits give low values): 0.68 (active); normalized growth (locus YJR075W, strain HOC1, hits give low values): 0.558 (active)
